About 560 (40%) of roughly 1,400 compounds were called active. The set was probably picked from earlier hits. This is one part of the list. A number with no mark means an inactive call.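 Rule for the calls: active = mean inhibition over duplicate tests at 10 µM above 50%; inactive = the rest.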

A short description of the assay: ASC/caspase-1 reporter retest in S. cerevisiae at one dose, specificity check for NALP1 project (AID 488857). Conditions: S. cerevisiae ASC/Caspase-1, beta-galactosidase luminescence, 24 h; at 10 µM; stronger effect = higher value.
As a reminder, the inhibition is the change of the read-out against control, counted positive when it falls. On to `CN1C2CCC1/C(=C/c1ccccn1)C(=O)/C2=C\c1ccccn1`, for which the inhibition was 96.9% (active).
The figure for `COc1cc2c(cc1OC)CN(c1ccc([N+](=O)[O-])c(C(F)(F)F)c1)CC2` is 69% (active); for `O=C(c1ccccc1)C(CN1CCCC1)c1ccccc1` (centres undefined) it is 25.8%; for `COCCNCCOc1ccc(C(C)(C)c2ccccc2)cc1` it is 52.3% (active).
The figure for `CCOCCN1CCN(c2nnc3n2-c2ccc(Cl)cc2C(c2ccccc2Cl)=NC3)CC1` is 30.9%.
Consider `CC(C)CCn1c(=O)c(C(=O)NCc2ccco2)c(O)c2ccccc21`, for which the inhibition was 44.8%.
Turning to `Nc1c2c(nc3sc4c(c13)CCCC4)CCCCC2`, the inhibition is 58.4% (active).
For `O=C(c1cc2c(s1)-c1ccccc1OC2)N1CCC2(CC1)OCCO2` the value was 53.8% (active); for `CSc1ncc(Cl)c(C(=O)O)n1` (tested in a mixture with another compound), 35.1%; for `O=C1/C(=C/c2cc3c(cc2Cl)OCO3)N2CCC1CC2`, 55% (active).
The figure for `CC(C)NS(=O)(=O)c1ccc(OCC(=O)N2CCN(C)CC2)cc1` is 17.6%; for `Cc1ccc(Cn2cc(C=O)c(-c3ccc(C)cc3)n2)cc1` it is 67.5% (active).
As to `C[C@H]1C[C@@H](C)C(=O)[C@@H]([C@H](O)CC2CC(=O)NC(=O)C2)C1`, the inhibition is 98.8% (active).
As to `Cc1ccc(S(=O)(=O)NC(CC(=O)N2CCC3(CC2)OCCO3)c2ccco2)cc1` (centres undefined), the inhibition was 31.6%.
In the case of `Cc1ccc(-c2nc(N3CCOCC3)s[n+]2-c2ccccc2)cc1`, the inhibition was 61.9% (active).
For the molecule `CC(Cc1ccccc1Sc1ccccc1)N(C)C` (centres undefined), the inhibition is 42.8%.
For `CCCCN(Cc1ccccc1)C1CCN(CCc2ccccc2)CC1` the value was 52.6% (active).
Take `CC(Cc1ccccc1)NC(=O)/C=C/c1ccc(Cl)cc1` (centres undefined): the inhibition was 71.7% (active).
In the case of `Cc1cc2ccccn2c1C(C[N+](=O)[O-])c1c(F)cccc1Cl` (centres undefined), the inhibition is 52.8% (active).
For `CN[C@H]1C[C@H]2O[C@@](C)([C@H]1OC)n1c3ccccc3c3c4c(c5c6ccccc6n2c5c31)C(=O)NC4`, the inhibition was 99.2% (active).
As for `Nc1ccc(C2(c3ccc(N)cc3)CN3CCC2CC3)cc1`, the inhibition is 35%.
The figure for `CCOc1cc(CNCCc2c[nH]c3ccccc23)cc(Cl)c1OCC` is 43.5%; for `Clc1ccc2nc3c(c(-c4ccccc4)c2c1)CNCC3` it is 57% (active); for `CN1CCN(c2ccc(N)c(N3CCN(C)CC3)c2)CC1` it is 31.1%.
In the case of `CCCCCn1c(=O)c(C(=O)Nc2nc3ccccc3[nH]2)c(O)c2ccccc21`, the inhibition is 36.8%.
For the molecule `Nc1cc(Cl)c2nonc2c1[N+](=O)[O-]`, the inhibition was 57.1% (active).
Take `CC1(C)C[C@H]2C=C(C=O)[C@]3(C=O)C[C@]3(C)[C@H]2C1`: the inhibition is 81.3% (active).
`CC1CCCC(C)N1/N=C/c1c[nH]c2ccc(Br)cc12` (centres undefined): the inhibition is 45.3%.
Turning to `N#CCCn1cc(C(=O)NCc2ccccc2)c(-c2ccccc2)n1`, the inhibition is 39.2%.
For `Cc1ccc(/C=C2\C(=O)NC(=O)N(CC3CCCO3)C2=O)s1` (centres undefined), the inhibition was 46.5%.
As for `Cc1ccc(C)c(NC(=S)NCCc2cnc[nH]2)c1`, the inhibition is 42.5%.
`CN1/C(=C\C=C\C2=[N+](C)c3ccc4ccccc4c3C2(C)C)C(C)(C)c2ccccc21`: the inhibition was 99.7% (active).
In the case of `Cc1cccc(N2C(=O)NC(=O)/C(=C/c3ccc([N+](=O)[O-])o3)C2=O)c1`, the inhibition was 45%.
Regarding `c1ccc2sc(NC3=NCCN3)nc2c1`, the inhibition was 100% (active).
Regarding `Nc1c2c(nc3sc4c(c13)CCCCC4)CCCC2`, the inhibition was 91.1% (active).
As to `Fc1ccc(C(OCCN2CCCC2)c2ccc(Br)cc2)cc1` (centres undefined), the inhibition is 53.5% (active).
Consider `COc1cc(/C=C(/C)[N+](=O)[O-])ccc1OCc1ccccc1Cl`, for which the inhibition was 80.2% (active).
Regarding `CNC(=O)Oc1ccc2ncccc2c1`, the inhibition is 42.4%.
For `O=C1/C(=C/c2cccc([N+](=O)[O-])c2)N2CCC1CC2` the value was 51.1% (active).

The record behind these values is PubChem BioAssay AID488857 (Sanford-Burnham Center for Chemical Genomics, 2010).
